# A selection: hits, their analogues and other compounds. The true share with any hit is near 7.9%.
# Marburg entry inh – blocks Marburg virus binding to or entry into cells | AID 540276 | Potency, µM (titrated, usually from 37.8 µM), inactives show at the highest dose activity change, negative = inhibition, hits mostly inhibitors | 300,000 compounds, 1.8% hits | Marburg virus pseudotyped entry inhibition, cell reporter; calls by dose curve; tested in HEK293 cells; note: potency is the fitted concentration of half-maximal effect
# LASV entry inh – Lassa virus entry inhibition; Potency, µM (doses to about 37.9 µM), inactives show at the top dose activity change, negative = inhibition, actives largely listed as inhibitors; Lassa virus pseudotype entry inhibition, cell reporter; 300,000 compounds, 1.2% hits; calls by dose curve; tested in HEK293 cells; note: potency is the fitted concentration of half-maximal effect; nearly all actives have a fitted effect of over 50% in size
# HCV inh – inhibitors of hepatitis C virus infection; Huh7.5.1 HCVcc-Cre infection, luciferase reporter, 44 h; 340,000 compounds, 3.4% hits; Potency, µM (doses to about 41.8 µM), for inactives: at the highest dose activity change, negative = inhibition, most hits filed as inhibitors; active = well fitted inhibition curve with a large enough effect; inconclusive = small, poorly fitted or top-dose-only effect, or another doubt; inactive = no such curve, though single readings can be large or run the other way; note: potency is the fitted concentration of half-maximal effect
#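 Seed cells (1,000/well) for 4 h; treat with compound and infect with HCVcc-Cre, moi about 0.5. Incubate 44 h, then detect luciferase activity.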
# FMDV inh – blocks foot and mouth disease virus; Potency, µM (series often up to 57.9 µM), for the others: at the top dose activity change, negative = inhibition, hits mostly inhibitors; FMDV antiviral cell-based qHTS; 410,000 compounds, 1.2% hits; calls by dose curve; tested in HEK293T cells; note: read-out not given here; potency is the fitted concentration of half-maximal effect; nearly all actives have a fitted effect of over 45% in size
# HCMV inh – inhibitors of human cytomegalovirus | activity change, negative = inhibition, % at 57.5 µM | HFF cells, HCMV-luciferase reporter, 72 h; active compounds read low | AID 1259415 | 410,000 compounds, 4.5% hits; in the data active = activity change below about -60%; inconclusive = no clear call, values can overlap the other calls; inactive = above about -39%
#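 After 16 h attachment at 37C, HFF cells received test compound and HCMV-luciferase (1 PFU/cell); reporter luminescence read 72 h later, data normalized against buffer-only and known inhibitor Salinomycin.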
# Numbers without * were called inactive; ? = inconclusive; nt = no result shown; + = active, no number; ! = not active in a repeat; [ ] = another dose, or the depositor's remark. % is set by controls: 0 for no effect and ±100 for the full control effect.
SMILES,Marburg entry inh,LASV entry inh,HCV inh,FMDV inh,HCMV inh
COC(=O)N[C@@H](c1ccco1)[C@]1(C(C)=O)CCCC1=O,-31%[14.2 µM],nt,nt,nt,nt
CCCc1nc(SCC(=O)N2CCCc3ccccc32)c2c(=O)n(C)c(=O)n(C)c2n1,1%,nt,10µM*,-24%,nt
Cc1cc(=O)[nH]c(N/N=C/c2ccccn2)n1,2.6µM*,7.1µM*,1µM*,51%,-100*
CN(C)c1ccc(C(C(=O)NCC2CCCO2)N(Cc2ccccc2)C(=O)c2snc(C(N)=O)c2N)cc1 (stereo not given),?,?,-6%,3%,-17
CC(=C\c1ccco1)/C=C(\C#N)C(=O)NCCc1c[nH]c2ccccc12,?,-3%,?,-22%,-73*
COc1ccc(NC(=O)CN2CCCN(S(=O)(=O)c3ccc(Br)cc3)CC2)c(OC)c1,-16%[46.1 µM],-14%[46.1 µM],nt,?,-12
Cc1ccc(N2CCN(C(=O)C3CCN(c4ncnc5c4nc4n5CCCCC4)CC3)CC2)c(C)c1,nt,?,nt,?,-62*
Cc1cc(O)c(C(c2ccccc2Cl)N2CCN(c3ccccc3)CC2)c(=O)n1Cc1ccco1 (stereo not given),nt,8%[46.1 µM],nt,?,17
Cc1c(C(N)=O)c(-c2ccccc2)nn1-c1ccccc1,24%,21%,-7%,-11%,-13
O=c1c2ccccc2nnn1CSc1nnc(-c2cccs2)n1Cc1ccccc1,0.82µM*,?,?,?,?
CCNC(=O)CC1C(=O)N(c2ccc(F)cc2)C(=O)N1Cc1ccc(OC)c(OC)c1 (stereo not given),-23%[46.1 µM],8%[46.1 µM],nt,0%,10
O=C1CN(S(=O)(=O)c2ccccc2)CC(=O)N1CCc1ccccc1,-3%,7%,2%,-14%,-24
Cc1cc(C)cc(N2CC(O)=C(c3nc4ccccc4c(=O)[nH]3)C2=N)c1,?,-17%,22µM*,5%,-10
CCNc1nc(Oc2ccccc2)nc(O[C@@H](C)C(=O)OCC)n1,0%,nt,nt,nt,nt
Cc1cc(NCCc2c[nH]c3ccccc23)ccc1Nc1cccnc1,nt,nt,nt,nt,-87*
CCc1ccc(CNC(=O)CCCN2C(=O)CCn3nc(-c4cccn4C)cc32)cc1,nt,22%[46.1 µM],nt,-13%,-9
Cc1occc1C(=O)N/N=C/c1c(O)ccc2ccccc12,3.5µM*,?,?,53%,-101*
NC(=S)Nc1cc2ccccc2c2ccccc12,-21%,-11%,?,?,-72*
CN(C)CC[C@H](c1ccc(Cl)cc1)c1ccccn1,5.6µM*!,nt,nt,nt,nt
Cc1cc2nnc(SCC(=O)Nc3cc(S(=O)(=O)N4CCOCC4)ccc3Cl)n2c2ccccc12,7.9µM*,14%,?,?,?
CCOc1ccc(C(=O)N(CC(=O)Nc2cccc(C)c2C)CC2CCCO2)cc1OC (stereo not given),5%,0%,7%,13%,+
Cc1cc(C(=O)CSc2nnc(-c3cccs3)n2Cc2ccccc2)c(C)n1C,?,4%,?,-6%,-38
O=C(Nc1ccc(Cl)cn1)C1CCN(c2ncnc3c2nc2n3CCCCC2)CC1,3.5µM*,-6%[46.1 µM],10µM*,?,-86*
O=C(Nc1ccc([N+](=O)[O-])cc1)c1nc[nH]c1C(=O)NC1CCCCC1,-5%,1%,-12%,-10%,-18
CCOc1ccccc1C1N=C(N)Nc2nc3ccccc3n21 (stereo not given),0%[46.1 µM],-19%[46.1 µM],nt,-12%,11
SMILES,Marburg entry inh,LASV entry inh,HCV inh,FMDV inh,HCMV inh
COc1ccc(NC(=O)C#Cc2ccccc2)cc1OC,?,-9%[46.1 µM],?,12%,-88*
CCc1cc(=O)oc2cc(C)cc(OCC(=O)NCCc3c[nH]c4ccccc34)c12,nt,nt,2.2µM*,?,-23
CCCn1c(SCC(=O)N2CCCc3ccccc32)nc2c1c(=O)n(C)c(=O)n2C,-26%,-24%,-24%,-3%,-2
CCc1ccc(NC(=O)CSc2nc3ccccc3nc2N2CCCCC2)cc1,nt,nt,-7%,20%,-37
COc1ccc(-n2c(-c3ccc(C)cc3)cc3c2CC(C)(C)CC3=O)c(OC)c1,?,?,nt,-11%,?
CCOCCCNC(=O)c1ccc(N(C)S(=O)(=O)c2ccc(OC)cc2)cc1,14%,-4%,-4%,1%,-103*
O=c1oc(-c2ccc(C(F)(F)F)cc2)nn1Cc1cc(Cl)ccc1O,nt,nt,nt,-7%,nt
COc1cccc(C(=O)OCCN2CCCCC2)c1,0%,5%,16%,4%,-100*
O=C(Cn1cnc2nc3c(cc2c1=O)CCCC3)N1CCN(c2ccccc2)CC1,nt,?,nt,-22%,8
O=C1CSC(=S)N1Cc1cccnc1,?,?,?,?,-98*
CN(C)c1ncc2nc(-c3ccccc3)c(=O)n(CCC#N)c2n1,nt,nt,nt,-15%,nt
Cc1ccc(C)c(N(C(=O)CCC(=O)Nc2cc(C)on2)C(C(=O)NC2CCCC2)c2ccco2)c1 (stereo not given),?,-30%,0%,-18%,16
CCOc1ccccc1-n1ccnc(NCc2ccc(F)cc2)c1=O,nt,24%[46.1 µM],nt,-9%,17
Cc1cccc(C)c1NC(=O)CN(C)C(=O)c1cccc(S(=O)(=O)N2CCN(c3ccccc3)CC2)c1,-7%,-25%,nt,-7%,-8
Cc1ccc(S(=O)(=O)Nc2cccc(-c3cn4cccc(C)c4n3)c2)cc1,nt,-6%[46.1 µM],nt,75%,-14
Cc1ccc(CNC(=O)Cn2c(=O)n(Cc3ccc(F)cc3)c(=O)c3sc4ccccc4c32)cc1,1%[46.1 µM],-15%[46.1 µM],nt,0%,-65*
COc1ccc(OC)c(NS(=O)(=O)c2ccc3[nH]c(=O)[nH]c3c2)c1,nt,nt,nt,-18%,-102*
O=[N+]([O-])c1c(NCc2ccccc2)cc(N2CCc3ccccc3C2)c2nonc12,?,-2%,1.4µM*,-17%,?
CCN(CC)S(=O)(=O)c1ccc2oc(C(=O)NCC3COc4ccccc4O3)c(C)c2c1 (stereo not given),?,23µM*,10µM*,?,-36
CC1CCCCN1CCCNC(=O)Cn1ncc2c3ccccc3n(Cc3ccccc3F)c2c1=O (stereo not given),-3%[46.1 µM],-2%[46.1 µM],nt,-25%,-74*
Cc1ccc2oc(=O)n(CCNC(=O)Nc3ccc(C)c(F)c3)c2c1,0%[46.1 µM],-2%[46.1 µM],nt,-21%,47
COc1ccc(C(=O)Nc2ccc(NC(=O)C3CCCCC3)nc2)cc1,-9%[46.1 µM],-1%,2%,-9%,-15
O=[N+]([O-])c1cccc(CSc2ncnc3ccccc23)c1,2%,6%,-27%,-13%,-81*
CC1(C(=O)NC2CCCCC2)Cc2ccccc2C(=O)N1Cc1ccc(F)cc1 (stereo not given),?,nt,nt,-3%,4
c1ccc(-c2cnc(-c3ccccc3)nn2)cc1,nt,nt,11%,1%,94
CCCOc1cccc(C(=O)Nc2ccc(-c3nc4ccccc4o3)cc2)c1,nt,-17%[46.1 µM],nt,-7%,-1

# Source: PubChem BioAssay
